HP1b binding inh: HTS for Inhibitors of HP1-beta Chromodomain Interactions with Methylated Histone Tails | Chromobox protein homolog 1 (Homo sapiens), P83916 | AlphaScreen HP1-beta / biotin-H3K9me3 peptide binding | Potency, µM (top dose mostly 114 µM), inactives show top-dose activity change, negative = inhibition, hits mostly inhibitors | hit rate 0.56% among 390,000; note: potency is the fitted concentration of half-maximal effect; nearly all actives have a fitted effect of over 70% in size
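HP1-beta protein (50 nM final) preincubated 30 min at room temperature with biotinylated H3(1-18)K9me3 peptide (50 nM) in PBS pH 7.4, 0.01% Tween-20, then compound added for 30 min. AlphaScreen streptavidin donor/nickel chelate acceptor beads (10 ug/mL final), 30 min dark, luminescence read.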
G9a block: qHTS Assay for Inhibitors of Histone Lysine Methyltransferase G9a. Histone-lysine N-methyltransferase EHMT2 (Homo sapiens), Q96KQ7. G9a H3K9 monomethylation, AlphaScreen, 2 h. Potency, µM (titrated, usually from 102 µM), for inactives: at the highest dose activity, negative = inhibition, most hits filed as inhibitors. hit rate 8.8% among 350,000; note: potency is the fitted concentration of half-maximal effect; % is set by controls: 0 for no effect and ±100 for the full control effect; nearly all actives have a fitted effect of over 75% in size
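Chemiluminescent proximity detection of H3K9 monomethylation, read after 10 min bead incubation in the dark. Reaction: 20 nM G9a, 500 nM biotin-H3K9 peptide, 20 uM SAM cofactor, 2 h, room temperature, following 15 min enzyme-compound preincubation.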
CtBP-E1A blk: qHTS Assay for Inhibitors of the CtBP/E1A Interaction; CtBP / adenovirus E1A interaction (AlphaScreen); AlphaScreen GST-E1A/His-CtBP binding, 1536-well; hits give low values; activity change, % (concentration not given with the values); hit rate 0.49% among 340,000; AID 651724, 2012; in the data active = activity change below about -65%; inconclusive = mostly about -30% to -63%; note: % is set by controls: 0 for no effect and ±100 for the full control effect
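Protein mix (5X: 125 nM each GST-E1A, His-CtBP) was incubated with pinned compound 2 h at 37 deg C in dark, in 50 mM Tris pH 8.0 buffer with 300 mM NaCl. Glutathione donor and nickel acceptor beads followed; AlphaScreen signal read after 1 h.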
JMJD2A Tudor: qHTS Assay for Inhibitors of JMJD2A-Tudor Domain | Potency, µM (doses to about 114 µM), without a hit: at the highest dose activity change, negative = inhibition, usual class: inhibitors | AID 504339, 2011 | AlphaScreen JMJD2A-Tudor / H3K4me3 peptide binding | hit rate 4.4% among 390,000; note: potency is the fitted concentration of half-maximal effect; % is set by controls: 0 for no effect and ±100 for the full control effect; nearly all actives have a fitted effect of over 50% in size
Six1-Eya2 inh: qHTS Assay for Inhibitors of the Six1/Eya2 Interaction; Homeobox protein SIX1 (Homo sapiens) + Protein phosphatase EYA2 (Homo sapiens), …; AlphaScreen GST-Six1/His-Eya2 binding, biochemical; hits give low values; activity change, % (concentration not given with the values); hit rate 0.56% among 360,000; AID 651725, 2012; in the data active = activity change below about -65%; inconclusive = mostly about -30% to -63%; note: % is set by controls: 0 for no effect and ±100 for the full control effect
Target sequence (O00167 whole entry, looked up): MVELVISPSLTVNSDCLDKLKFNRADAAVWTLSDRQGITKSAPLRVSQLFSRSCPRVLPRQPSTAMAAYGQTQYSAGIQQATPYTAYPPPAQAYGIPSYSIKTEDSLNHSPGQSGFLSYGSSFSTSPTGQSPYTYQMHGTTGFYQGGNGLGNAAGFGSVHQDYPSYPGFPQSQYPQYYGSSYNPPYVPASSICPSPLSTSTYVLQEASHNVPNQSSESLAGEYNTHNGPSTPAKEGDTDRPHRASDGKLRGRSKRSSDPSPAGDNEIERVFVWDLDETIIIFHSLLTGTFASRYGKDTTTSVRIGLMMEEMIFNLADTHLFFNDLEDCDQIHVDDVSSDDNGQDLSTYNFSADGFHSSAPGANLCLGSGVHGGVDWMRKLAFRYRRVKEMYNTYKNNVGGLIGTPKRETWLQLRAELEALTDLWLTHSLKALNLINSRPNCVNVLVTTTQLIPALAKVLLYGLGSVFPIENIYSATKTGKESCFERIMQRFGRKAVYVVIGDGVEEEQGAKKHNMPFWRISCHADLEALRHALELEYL
Target sequence (Q15475 whole entry, looked up): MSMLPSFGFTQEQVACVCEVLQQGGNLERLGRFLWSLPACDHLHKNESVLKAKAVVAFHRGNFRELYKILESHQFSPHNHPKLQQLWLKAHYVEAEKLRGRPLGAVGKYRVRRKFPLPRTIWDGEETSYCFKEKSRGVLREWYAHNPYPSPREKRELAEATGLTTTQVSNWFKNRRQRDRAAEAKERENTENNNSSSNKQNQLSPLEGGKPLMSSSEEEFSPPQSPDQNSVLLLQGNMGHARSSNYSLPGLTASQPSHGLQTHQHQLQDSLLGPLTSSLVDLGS
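AlphaScreen luminescence read after one hour at 37 °C in darkness. Pin-transferred compounds met GST-Six1 and His-Eya2 protein (5X stock 250 nM/500 nM) plus glutathione donor and Ni-chelate acceptor beads (5X, 50 ug/mL).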
BAZ2B inh: qHTS Assay for Inhibitors of BAZ2B. Bromodomain adjacent to zinc finger domain protein 2B (Homo sapiens), Q9UIF8. AlphaScreen BAZ2B-H3K14Ac peptide displacement. AID 504333, 2011. hit rate 4.4% among 360,000. Potency, µM (top dose mostly 114 µM), for the others: at the top dose activity change, negative = inhibition, actives largely listed as inhibitors; note: potency is the fitted concentration of half-maximal effect; % is set by controls: 0 for no effect and ±100 for the full control effect; nearly all actives have a fitted effect of over 60% in size
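AlphaScreen displacement: compounds (up to 110uM) incubated 30 min at room temperature with a preformed 50 nM BAZ2B/50 nM biotinylated H3K14Ac peptide complex in PBS pH 7.4 with Tween-20. Donor and acceptor beads at 10 ug/mL final added, 20 min light-protected before reading.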
Active calls of the source: *; ? = inconclusive; . = no result given; [ ] = remark or other dose. A selection: hits, their analogues and other compounds. The true share with any hit is near 10%. Unless noted, calls come from the whole dose curve; as a rule, active = well fitted inhibition curve with a large enough effect; inconclusive = small, poorly fitted or top-dose-only effect; inactive = no such curve, though single readings can be large or run the other way.

SMILES	HP1b binding inh	G9a block	CtBP-E1A blk	JMJD2A Tudor	Six1-Eya2 inh	BAZ2B inh
O=c1c2sc3ccccc3c2n(Cc2ccccc2)c(=O)n1CCc1ccccc1	50%	12%[59 µM]	.	-13%	.	1%
CC(C)C(C(=O)NC1CCCC1)N(CC1CCCO1)C(=O)CNS(=O)(=O)c1ccc(F)cc1 (configuration not stated)	-11%	1%	1	-11%	1	-8%
CCN(CCCNC(=O)CN1N=C(c2ccccc2)CCC1=O)c1cccc(C)c1	?	14µM*	.	?	.	?
Cc1nc2cnc(N(C)C)nc2n(C)c1=O	.	3%[12.7 µM]	.	.	.	.
CCOC(=O)c1nnsc1NC(=O)Nc1ccc(OC)cc1	23%	40µM*	4	-17%	3	?
C[C@H]1CCCCO[C@H](CN(C)S(=O)(=O)c2cn(C)cn2)[C@@H](C)CN([C@@H](C)CO)C(=O)c2cc(NS(=O)(=O)c3ccccc3)ccc2O1	.	.	5	.	3	.
COc1cc2ccccc2c2c1CCCC2=O	56%	?	-3	34%	15	46%
Cc1ccc(Cl)c2c1NC(=O)C2(O)CC(=O)c1ccccc1O (configuration not stated)	19%	14µM*	-2	5%	0	-13%
Cc1ccccc1-c1cnc(C(O)c2c(C)ccc3ccccc23)[nH]1 (configuration not stated)	.	.	-27	.	-7	.
COc1ccc(N2CCN(CCC3Oc4cc([N+](=O)[O-])ccc4NC3=O)CC2)cc1 (configuration not stated)	?	18µM*	?	?	-18	28µM*
COc1ccc(C(c2nnnn2C2CCCC2)N2CCC(C)CC2)cc1 (configuration not stated)	52%	-34%[12.7 µM]	5	-10%	-3	?
Cc1cccc(Nc2nc(-c3ccc(F)cc3)cs2)n1	15%	-45%	-24	-18%	17	-5%
O=C(c1[nH]c(C(F)(F)F)nc1-c1ccccc1)N1CCN(c2cccc(C(F)(F)F)n2)CC1	.	.	20	.	12	.
Cc1ccc(-c2noc(-c3cccnc3NCc3ccco3)n2)cc1	46%	-31%[59 µM]	.	-4%	.	-2%
N#Cc1nc(Nc2cc(F)cc(F)c2)c2ncn(CCO)c2n1	.	.	.	-11%	.	.
CC1CN(S(=O)(=O)c2cccc(C(=O)Nc3ccc(S(=O)(=O)NC4=NCCCCC4)cc3)c2)CC(C)O1 (configuration not stated)	12%	18µM*	3	-18%	-9	0%
CO[C@H]1C([C@@]2(C)O[C@@H]2CC=C(C)C)[C@]2(CC[C@H]1OC(=O)/C=C/C=C/C=C/C=C/C(=O)O)CO2 (some centres not stated)	.	22µM*	.	.	.	.
Cc1occc1C(=O)N1CCCC(Nc2ccc(C(C)C)cc2)C1 (configuration not stated)	-11%	40µM*	-5	?	-16	?
c1ccc(COc2ccc(OCCCN3CCCCC3)cc2)cc1	?	13µM*	-9	40µM*	-8	?
CC(=O)C1=C(O)C(=O)N(c2ccccn2)C1c1cccc(F)c1 (configuration not stated)	29%	45µM*	4	-11%	4	?
CCn1cc(C(=O)O)c(=O)c2cnc(N3CCN(C(=S)NC(=O)c4ccc(Br)cc4)CC3)nc21	27%	.	-1	56µM*	-2	1%
CCc1n[nH]c(=S)n1/N=C/c1cccc2ccccc12	32%	1.6µM*	0	?	-8	-18%
CCCOCC1CC(CCc2nc(=S)[nH][nH]2)C(=O)O1 (configuration not stated)	?	1.8µM*	-2	5µM*	-2	-2%
Nc1ccccc1N=Nc1ccccc1N	?	14µM*	-79*	2.8µM*	?	3.2µM*
Cc1ccc(N2CC(C(=O)Nc3nnc(SCCC4OCCO4)s3)CC2=O)cc1C (configuration not stated)	26%	-10%[12.7 µM]	6	-14%	2	-9%
SMILES	HP1b binding inh	G9a block	CtBP-E1A blk	JMJD2A Tudor	Six1-Eya2 inh	BAZ2B inh
COC(=O)c1ccc(-n2c(CCC(=O)O)ccc2-c2ccccc2)cc1	1%	-33%[2.33 µM]	-11	-13%	-8	?
Cc1cccc(C)c1NC(=O)C1C(c2ccccc2)=Nc2ccccc2N1C(=O)c1cnccn1 (configuration not stated)	.	.	24	.	19	.
CCN1CCCc2cc(CN(CCN3CCOCC3)C(=S)Nc3cccc(OC)c3)ccc21	?	?	-21	50µM*	?	14µM*
COc1ccc(CN2CCN(Cc3ccc4ccccc4c3)CC2)cc1OC	25µM*	-1%[2.33 µM]	-20	2.8µM*	?	16µM*
CCCCCc1c(O)c2ccccc2[nH]c1=O	10%	8%[59 µM]	-1	-18%	4	12%
CCOc1cccc2sc(N(CCN(CC)CC)C(=O)c3ccc(S(=O)(=O)N4CCCC4)cc3)nc12	42%	-10%	0	-2%	-7	-13%
CCOC(=O)c1c(NC(=O)CSC(=S)N(C)C)sc(C)c1C	68%	?	1	10%	0	-7%
CCOc1ccc(N(C)C(=O)CS(=O)(=O)c2cccc3nsnc23)cc1	23%[57 µM]	1%[59 µM]	.	-6%	.	6%
Cc1ccc(S(=O)Cc2ccc(C(=O)NCc3ccc(OC(C)C)cc3)o2)cc1 (configuration not stated)	2%	-33%[59 µM]	.	-19%	.	-12%
Cc1ccc(CSC2=Nc3ccccc3C3=NC(CCC(=O)NCc4ccco4)C(=O)N23)cc1 (configuration not stated)	?	?	-6	-32%	0	?
COc1ccc(N2CCN(C(=O)c3cnc(N4CCOCC4)c4ccccc34)CC2)cc1	-1%[57 µM]	?	.	-32%	.	?
Cc1ccccc1NCCNc1ccccc1C	-8%	45µM*	2	-30%	-19	?
CCc1ccc2c(c1)C(NC(C)=O)C(=O)N2CCN1CCOCC1 (configuration not stated)	-18%[57 µM]	28µM*	4	10µM*	-5	13µM*
